Values joined by “and” are separate entries in the source; they are usually repeats but may differ in a detail not shown here. Equal values may be shown once. Compounds without any hit were thinned out: in the full panel of roughly 83,000, 20% have a hit.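 For each line, cells grew in 96-well plates with the test compound present at a single concentration for 48 hours.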 Active and inactive are the calls of the source. Rule for the calls: active = growth percent below 10; inactive = the rest. Where a SMILES comes first, the peptide text is derived from it. [ ]: non-standard residue; d: D form. ξ: configuration not given here. ξV = CC(C)C(N)C(=O)O
Assays:
Assay in all cases: NCI-60 one-dose screen, 48 h (100 = growth as untreated, 0 = no growth, -100 = all killed)
RPMI-8226 leukemia = settings: 10 µM
OVCAR-8 ovarian = settings: 10 µM
OVCAR-5 ovarian = settings: 10 µM
OVCAR-4 ovarian = settings: 10 µM
SK-OV-3 ovarian = settings: 10 µM
IGROV1 ovarian = settings: 10 µM
OVCAR-3 ovarian = settings: 10 µM
HS 578T breast = settings: 10 µM
NCI/ADR-RES ovarian = settings: 10 µM
SR leukemia = settings: 10 µM unless noted

SMILES | growth (RPMI-8226 leukemia) | growth (OVCAR-8 ovarian) | growth (OVCAR-5 ovarian) | growth (OVCAR-4 ovarian) | growth (SK-OV-3 ovarian) | growth (IGROV1 ovarian) | growth (OVCAR-3 ovarian) | growth (HS 578T breast) | growth (NCI/ADR-RES ovarian) | growth (SR leukemia)
CCCCCCCCCCSC(=N)N | -11% (active) | 61.5% (inactive) | 77.4% (inactive) | 76.7% (inactive) | 77.5% (inactive) | 46.1% (inactive) | 67% (inactive) | 81.1% (inactive) | 69.3% (inactive) | –
CCN(CC)c1ccc(NC(C(=O)c2ccccc2)c2ccccc2)cc1 (stereo unspecified) | 8.53% (active) | 9.32% (active) | 60.9% (inactive) | 65.2% (inactive) | 109% (inactive) | 59.4% (inactive) | -4.87% (active) | 46.1% (inactive) | 25.4% (inactive) | –
Clc1cc(Cl)c(Cl)nn1 | 75.6% (inactive) | 94.1% (inactive) | 115% (inactive) | 109% (inactive) | 95.2% (inactive) | 107% (inactive) | 114% (inactive) | – | 107% (inactive) | 72% (inactive)
Clc1ccc(/C=C/c2ccccn2)c(Cl)c1 | 102% (inactive) | 101% (inactive) | 106% (inactive) | 71.2% (inactive) | 103% (inactive) | 69.6% (inactive) | 90.4% (inactive) | 86.3% (inactive) | 109% (inactive) | 80.8% (inactive)
CCCCCCCCCCCCCCCCCCOCC(COP(=O)([O-])OCC[N+](C)(C)C)OC (stereo unspecified) | 33.1% (inactive) | – | -61.3% (active) | 109% (inactive) | 81.8% (inactive) | 11.8% (inactive) | 95.9% (inactive) | – | 107% (inactive) | 48.1% (inactive)
Oc1ccc(N=Nc2ccccn2)c(O)c1 | 21.2% (inactive) | 18.5% (inactive) | 53.8% (inactive) | 29.8% (inactive) | 25.5% (inactive) | 19.9% (inactive) | 32.7% (inactive) | – | 14.7% (inactive) | 10.6% (inactive)
O=C1NC(=O)c2cc([N+](=O)[O-])ccc21 | 71.2% (inactive) | 94.4% (inactive) | 101% (inactive) | 117% (inactive) | 105% (inactive) | 103% (inactive) | 110% (inactive) | – | 113% (inactive) | 95.3% (inactive)
CC[N+](CC)=c1ccc2nc3c(cc(N)c4ccccc43)oc-2c1 | 10.2% (inactive) | -28.4% (active) | -81.7% (active) | -42.6% (active) | -72.7% (active) | -42.2% (active) | -56.8% (active) | -26.2% (active) | -62.2% (active) | –
CO[C@H](C(=O)[C@@H](O)[C@@H](C)O)[C@@H]1Cc2cc3cc(OC4CC(OC5CC(O)C(O)C(C)O5)C(O)C(C)O4)c(C)c(O)c3c(O)c2C(=O)[C@H]1OC1CC(OC2CC(OC3CC(C)(O)C(O)C(C)O3)C(O)C(C)O2)C(O)C(C)O1 (stereo partly specified) | -14.5% (active) | – | -54.9% (active) | 8.23% (active) | 35.3% (inactive) | -21% (active) | 3.02% (active) | – | 44.4% (inactive) | –
Nc1ccc2cc3ccc(N)cc3nc2c1 | 77.5% (inactive) and 3.77% (active) | 88% (inactive) and -2.44% (active) | 84.9% (inactive) and 26.6% (inactive) | 104% (inactive) and -5.13% (active) | 78.5% (inactive) and 12.8% (inactive) | 111% (inactive) and 19.1% (inactive) | 122% (inactive) and 11.3% (inactive) | – | 89.1% (inactive) and 12.6% (inactive) | –
NC(=O)SCC(=O)NNc1ccccc1 | 105% (inactive) | 93.8% (inactive) | – | 104% (inactive) | 100% (inactive) | 103% (inactive) | 107% (inactive) | – | 95.5% (inactive) | –
CSC1SCC2C(=O)N(C)C(C(C)C)C(=O)OCC(NC(=O)c3cnc4ccccc4n3)C(=O)NC(C)C(=O)N(C)C1C(=O)N(C)C(C(C)C)C(=O)OCC(NC(=O)c1cnc3ccccc3n1)C(=O)NC(C)C(=O)N2C (stereo unspecified) | -30% (active) | – | 2.94% (active) | 1.22% (active) | 15.5% (inactive) | 0.149% (active) | 5.79% (active) | – | 7.62% (active) | –
COc1c(O)cc2oc3cc(O)c(CC=C(C)C)c(O)c3c(=O)c2c1CC=C(C)C | 49.9% (inactive) | 54.7% (inactive) | – | 82.2% (inactive) | 89% (inactive) | 75% (inactive) | 46.1% (inactive) | – | 38.6% (inactive) | –
O=C(/C=C/c1cccnc1)c1ccccc1 | 54.1% (inactive) | 83.8% (inactive) | 91.3% (inactive) | 91.7% (inactive) | 103% (inactive) | 96.5% (inactive) | 85.8% (inactive) | – | 86% (inactive) | –
Cc1nc(N=C(N)N)nc2ccc3ccccc3c12 | 34.9% (inactive) | -6.19% (active) | 26.8% (inactive) | -3.65% (active) | -5.35% (active) | 7.89% (active) | -32.7% (active) | – | 67.6% (inactive) | –
CC(C)(C)CC(C)(C)c1ccc(OCCO)cc1 | 124% (inactive) | 108% (inactive) | 111% (inactive) | 124% (inactive) | 116% (inactive) | 108% (inactive) | 116% (inactive) | – | 105% (inactive) | –
O=C(/C=C/c1ccccn1)c1ccccc1 | 25.4% (inactive) | 28.9% (inactive) | 81% (inactive) | 47.2% (inactive) | 108% (inactive) | 46.1% (inactive) | 17.3% (inactive) | – | 35% (inactive) | –
OC(CN1CCCC2CCCCC21)c1cc2ccccc2c2ccccc12 (stereo unspecified) | 15.8% (inactive) | 51.6% (inactive) | 34.2% (inactive) | 29.1% (inactive) | 37.7% (inactive) | 58.1% (inactive) | 30.6% (inactive) | – | 17.4% (inactive) | –

SMILES | growth (RPMI-8226 leukemia) | growth (OVCAR-8 ovarian) | growth (OVCAR-5 ovarian) | growth (OVCAR-4 ovarian) | growth (SK-OV-3 ovarian) | growth (IGROV1 ovarian) | growth (OVCAR-3 ovarian) | growth (HS 578T breast) | growth (NCI/ADR-RES ovarian) | growth (SR leukemia)
COc1ccc(CC(=O)c2ccc(O)cc2O)cc1 | – | 92.8% (inactive) | 105% (inactive) | 99.2% (inactive) | 163% (inactive) | 122% (inactive) | 130% (inactive) | 108% (inactive) | 105% (inactive) | –
O=C1C=CC(=CC=C2C=CN(CCCCCCCCCCCO)C=C2)C=C1 | 11.9% (inactive) | 22.7% (inactive) | 55.4% (inactive) | 35.4% (inactive) | 45.4% (inactive) | 41.2% (inactive) | 30.2% (inactive) | – | 104% (inactive) | –
O=C1C=C(O)c2ccccc2C1=O.[Ag] | 104% (inactive) | 95.4% (inactive) | 115% (inactive) | 95.4% (inactive) | 137% (inactive) | 105% (inactive) | 117% (inactive) | – | 109% (inactive) | –
CC(C)C(NC(=O)CN)C(=O)O (stereo unspecified) (H-Gly-[ξV]-OH) | 109% (inactive) and 107% (inactive) | 101% (inactive) and 110% (inactive) | 103% (inactive) and 99.9% (inactive) | 105% (inactive) and 102% (inactive) | 106% (inactive) and 101% (inactive) | 109% (inactive) and 108% (inactive) | 112% (inactive) | – | 105% (inactive) and 111% (inactive) | –
Cc1cc(O)c(C(C)C)cc1Cl | 110% (inactive) | 104% (inactive) | 105% (inactive) | 109% (inactive) | 101% (inactive) | 112% (inactive) | 103% (inactive) | – | 112% (inactive) | –
O=[N+]([O-])C1=C(c2ccccc2)SC=C(c2ccccc2)S1 | 48.6% (inactive) | 71.4% (inactive) | 113% (inactive) | 87.4% (inactive) | 79.4% (inactive) | 76.3% (inactive) | 73.6% (inactive) | – | 78.1% (inactive) | –
CN1CCN(CCCN2c3ccccc3Sc3ccc(C(F)(F)F)cc32)CC1 | -7.1% (active) | 78.2% (inactive) | – | 71.2% (inactive) | 92.4% (inactive) | 40.7% (inactive) | 92% (inactive) | – | 70.8% (inactive) | –
CCCCCC(C)c1ccc(O)c(C)c1 (stereo unspecified) | – | 102% (inactive) | 102% (inactive) | 95.5% (inactive) | 106% (inactive) | 117% (inactive) | 105% (inactive) | – | 102% (inactive) | –
O=C(C(=Cc1ccccc1)C(=O)c1ccccc1)c1ccccc1 | -2.63% (active) and 85.2% (inactive) | 47.8% (inactive) and 87% (inactive) | 91.7% (inactive) and 84.7% (inactive) | 73.6% (inactive) and 84.7% (inactive) | 99.5% (inactive) and 106% (inactive) | 75.1% (inactive) and 117% (inactive) | 66.3% (inactive) and 85.7% (inactive) | – | 54.3% (inactive) and 84.3% (inactive) | –
O=C(Nc1ccc(C(=O)O)c(O)c1)c1ccccc1 | 132% (inactive) and 105% (inactive) | 97.7% (inactive) and 99.8% (inactive) | 93.8% (inactive) and 100% (inactive) | 108% (inactive) and 112% (inactive) | 100% (inactive) and 108% (inactive) | 100% (inactive) and 103% (inactive) | 115% (inactive) and 125% (inactive) | – | 84.2% (inactive) and 100% (inactive) | –
COC1OCC(O)C(O)C1O (stereo unspecified) | 109% (inactive) | 104% (inactive) | 110% (inactive) | 101% (inactive) | 111% (inactive) | – | 106% (inactive) | 98.9% (inactive) | 110% (inactive) | –
NC1=C(Cl)C(=O)c2ccccc2C1=O | 55.7% (inactive) | 74.4% (inactive) | 111% (inactive) | 72.3% (inactive) | 108% (inactive) | 67.7% (inactive) | 12.3% (inactive) | – | 80.4% (inactive) | –
NNc1ccc2ccccc2c1 | 92.8% (inactive) and 97.2% (inactive) | 97.8% (inactive) and 96.2% (inactive) | 92.3% (inactive) and 93% (inactive) | 89.9% (inactive) and 88.2% (inactive) | 76.3% (inactive) and 91.1% (inactive) | 83% (inactive) and 103% (inactive) | 92.1% (inactive) and 99.6% (inactive) | – | 97.1% (inactive) and 101% (inactive) | –
Cc1cc(NS(=O)(=O)c2ccc(N=Nc3cc(N=Nc4ccc(S(=O)(=O)Nc5cc(C)nc(C)n5)cc4)c4c(NC(=O)C(Cl)Cl)cccc4c3OC(=O)C(Cl)Cl)cc2)nc(C)n1 (tested in a mixture with another compound) | 114% (inactive) and 101% (inactive) | 94.8% (inactive) and 91.7% (inactive) | 122% (inactive) | 101% (inactive) and 94.3% (inactive) | 103% (inactive) and 105% (inactive) | 104% (inactive) | 114% (inactive) and 93.3% (inactive) | – | 107% (inactive) and 104% (inactive) | –
Nc1nc(=S)c2ncn(C3OC(CO)C(O)C3O)c2[nH]1 (stereo unspecified) | 103% (inactive) and 0.898% (active) | 100% (inactive) and 13.1% (inactive) | 101% (inactive) and 45.2% (inactive) | 103% (inactive) and 29.3% (inactive) | 118% (inactive) | 108% (inactive) | 112% (inactive) and 8.33% (active) | – | 106% (inactive) and 29.9% (inactive) | –
CC(=O)OCC(OC(C)=O)C(OC(C)=O)C(OC(C)=O)C(OC(C)=O)C(/C=N/Nc1ccccc1)=N/Nc1ccccc1 (stereo unspecified) | 60.6% (inactive) | 63.8% (inactive) | 96.4% (inactive) | 82.6% (inactive) | 85.5% (inactive) | 60.1% (inactive) | 71.8% (inactive) | – | 72.4% (inactive) | –
NNc1c2ccccc2nc2ccccc12 | 34.7% (inactive) | 57.2% (inactive) | 102% (inactive) | 34.4% (inactive) | 63.5% (inactive) | 55% (inactive) | 51.4% (inactive) | – | 57.3% (inactive) | –
C[n+]1c2cc(N)ccc2cc2ccc(N)cc21 | – | – | -5.86% (active) and 16.3% (inactive) and -3.49% (active) | – | 3.68% (active) [middle of 4 runs] | 16.7% (inactive) and 36.3% (inactive) and 12.2% (inactive) | – | – | 18.2% (inactive) [middle of 4 runs] | –
